Unmarked numbers belong to inactive results. Records with an inconclusive call do not appear. The source made the active and inactive calls. Unless noted, calls come from the whole dose curve; as a rule, active = well fitted curve in the direction sought with a large enough effect in the repeat runs; inconclusive = weak or mixed curves; inactive = no such curve, though single readings can be large; an effect the other way counts as inactive or inconclusive.

The values below come from PubChem BioAssay (Tox21).

For experiment [1], the target named is Thyrotropin-releasing hormone receptor (Homo sapiens) (UniProt P34981). The experiment in a line: qHTS assay to identify small molecule agonists of the thyrotropin-releasing hormone receptor (TRHR) signaling pathway (AID 1346891; calls by dose curve;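 note: HEK293 cells expressing TRHR with calcium dye readout; series mostly up to about 58 µM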). In outline: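 In 1536-format, 1500 TRHR-Hek293 cells per well grew 18 h, took up calcium dye for 2 h at 37 °C, received compound, and were read kinetically; 15-point titrations, triplicates.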
Sequence of Thyrotropin-releasing hormone receptor (Homo sapiens) (P34981 whole entry, looked up): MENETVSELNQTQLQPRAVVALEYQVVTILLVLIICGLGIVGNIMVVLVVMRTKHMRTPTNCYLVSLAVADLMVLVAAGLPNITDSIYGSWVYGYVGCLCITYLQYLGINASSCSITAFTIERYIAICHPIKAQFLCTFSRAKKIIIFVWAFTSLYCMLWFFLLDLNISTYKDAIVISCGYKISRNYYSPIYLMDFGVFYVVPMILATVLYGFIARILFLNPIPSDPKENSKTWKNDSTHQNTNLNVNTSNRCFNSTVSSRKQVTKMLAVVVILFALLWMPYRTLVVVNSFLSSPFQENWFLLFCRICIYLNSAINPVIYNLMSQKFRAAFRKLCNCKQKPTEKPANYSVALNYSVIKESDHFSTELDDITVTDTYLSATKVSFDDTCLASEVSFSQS

The nature of experiment [2]: Human pregnane X receptor (PXR) small molecule agonists, qHTS cell viability counter screen (AID 1346977). Note: nearly all actives have a fitted effect of over 50% in size. The gist of the method:
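Readout is CellTiter-Fluor fluorescence from PXR-Luc HepG2 cells. Plated cells rested 5hr, then were treated with compounds for 24hr at 37C and 5% CO2, with reagent present during the last hour.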

Experiment [3] is described as follows: Caspase-3/7 induction in HepG2 cells by small molecules, qHTS assay (AID 1346978). Note: nearly all actives have a fitted effect of over 15% in size. The gist of the method: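 Caspase-3/7 induction was measured by Caspase-Glo 3/7 luminescence (30 min, room temperature) after a 17 hr compound exposure of wild-type HepG2 cells seeded at 2,000 per well and pre-incubated 5 hr.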
On the technique in general: Quantitative high-throughput screening tests each substance at several concentrations.

The nature of experiment [4]: Caspase-3/7 induction in CHO-K1 cells by small molecules, qHTS assay (AID 1346980). Note: nearly all actives have a fitted effect of over 15% in size. In outline:
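Luminescent Caspase-Glo 3/7 read (30min, room temperature) quantified apoptosis induction. Cells were wild-type CHO-K1, treated with compound for 17hr at 37 C and 5% CO2.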

A short description of experiment [5]: Caspase-3/7 induction in HepG2 cells by small molecules, qHTS cell viability counter screen (AID 1346981). Note: series mostly up to about 92 µM; nearly all actives have a fitted effect of over 30% in size. The gist of the method:
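In this quantitative HTS counter screen, compounds delivered in DMSO were left on unmodified HepG2 cells for 16 hr at 37 C. Viability was then determined fluorometrically with CellTiter-Fluor, in parallel with caspase-3/7 induction in the same wells.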

Experiment [6] concerns the target Nuclear receptor subfamily 1 group I member 2 (Homo sapiens) (UniProt O75469). The experiment in a line: Human pregnane X receptor (PXR) small molecule agonists, qHTS assay (AID 1346982). Note: nearly all actives have a fitted effect of over 35% in size. Note: potency is the fitted concentration of half-maximal effect. In outline:
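Reporter HepG2 cells expressing PXR-Luc are cultured in charcoal-stripped FBS (5%), treated with compounds for 24 hr at 37 C, and assayed by ONE-Glo luminescence after 30 min at room temperature.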

Experiment [7] has as its target Acetylcholinesterase (Homo sapiens) (UniProt P22303). The experiment in a line: Acetylcholinesterase (AChE) small molecule antagonists: colormetric cell-based qHTS assay (AID 1347395; calls by dose curve; note: nearly all actives have a fitted effect of over 30% in size; note: potency is the fitted concentration of half-maximal effect). The gist of the method: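 Neuroblastoma line SH-SY5Y supplied the enzyme; cells were preincubated with compound for 30 min at 37 C and 5% CO2. Acetylthiocholine with DTNB was then added for 90 min at 37 C, and thiocholine was measured by colour.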

Experiment [8] shares this target. The experiment in a line: Acetylcholinesterase (AChE) small molecule antagonists: enzyme-based qHTS assay (AID 1347397; calls by dose curve; note: nearly all actives have a fitted effect of over 55% in size; note: potency is the fitted concentration of half-maximal effect). Particulars: Potency: AChE enzyme activity inhibition. The gist of the method:
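Colorimetric DTNB readout of acetylthiocholine hydrolysis, 10 min at room temperature, after 30 min room-temperature exposure of 50 mU/mL recombinant human enzyme to compound; DMSO vehicle control.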

Experiment [9] shares this target. The experiment in a line: Acetylcholinesterase (AChE) small molecule antagonists: fluorescence cell-based qHTS assay (AID 1347398; calls by dose curve; note: nearly all actives have a fitted effect of over 50% in size; note: potency is the fitted concentration of half-maximal effect). To be noted: Potency: AChE activity. The gist of the method:
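Cellular AChE activity read as thiocholine from acetylthiocholine hydrolysis, detected by Thiolite Green fluorescence at 490/520 nm after 40 min at room temperature. Compounds were pre-incubated 30 min at 37 C on adherent SH-SY5Y cells.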

The target is the same in experiment [10]. The experiment in a line: Acetylcholinesterase (AChE) small molecule antagonists: enzyme-based qHTS assay with human liver microsomes (AID 1347399; calls by dose curve; note: nearly all actives have a fitted effect of over 60% in size). To be noted: Potency: qHTS inhibition. In outline: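 Recombinant human AChE (50 mU/mL in the enzyme mix) and human liver microsomes (0.25 mg/mL final) were preincubated with compound and NADPH (0.25 mg/mL final) for 30 min at 37 C. Acetylthiocholine/DTNB was then added; thiocholine was read colorimetrically after 10 min at room temperature.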

Experiment [11] deals with Cytochrome P450 2D6 (Homo sapiens) (UniProt P10635). The experiment in a line: Cytochrome P450 Family 2 Subfamily D Member 6 (CYP2D6) small molecule antagonists: luciferase reporter qHTS assay (AID 1671196). Note: nearly all actives have a fitted effect of over 50% in size. Note: potency is the fitted concentration of half-maximal effect. In outline: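 Test chemicals meet CYP2D6 plus proluciferin substrate (10 min, RT); NADPH regenerating solution then drives turnover for 1 h. Detection reagent halts the reaction; luminescence measured after 20 min.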
Sequence of Cytochrome P450 2D6 (Homo sapiens) (P10635 whole entry, looked up): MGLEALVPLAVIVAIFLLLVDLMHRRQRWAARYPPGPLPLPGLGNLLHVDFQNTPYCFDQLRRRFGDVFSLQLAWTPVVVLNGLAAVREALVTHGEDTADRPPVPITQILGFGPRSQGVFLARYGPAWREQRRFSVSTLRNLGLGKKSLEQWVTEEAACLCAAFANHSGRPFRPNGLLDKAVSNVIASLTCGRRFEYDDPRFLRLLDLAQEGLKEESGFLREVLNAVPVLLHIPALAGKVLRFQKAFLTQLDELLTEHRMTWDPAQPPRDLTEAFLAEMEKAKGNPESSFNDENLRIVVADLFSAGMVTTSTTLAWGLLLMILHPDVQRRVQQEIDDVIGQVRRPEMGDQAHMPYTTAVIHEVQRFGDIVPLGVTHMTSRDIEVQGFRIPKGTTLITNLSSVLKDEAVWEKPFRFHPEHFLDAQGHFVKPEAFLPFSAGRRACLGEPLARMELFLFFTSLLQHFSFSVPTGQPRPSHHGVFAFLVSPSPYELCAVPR
A general note: A reporter such as luciferase makes a cellular process visible.

Experiment [12] concerns the target Cytochrome P450 2C19 (Homo sapiens) (UniProt P33261). The experiment in a line: Cytochrome P450 Family 2 Subfamily C Member 19 (CYP2C19) small molecule antagonists: luciferase reporter qHTS assay (AID 1671197). Note: nearly all actives have a fitted effect of over 65% in size. Note: potency is the fitted concentration of half-maximal effect. In outline: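 P450-Glo CYP2C19 screening system; proluciferin substrate; DMSO compound stocks; 10 min RT preincubation; NADPH regeneration, 1 h at 37C; luciferin detection reagent, 20 min RT; luminescence as RLU.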

Experiment [13] deals with Cytochrome P450 2C9 (Homo sapiens) (UniProt P11712). The experiment in a line: Cytochrome P450 Family 2 Subfamily C Member 9 (CYP2C9) small molecule antagonists: luciferase reporter qHTS assay (AID 1671198). Note: nearly all actives have a fitted effect of over 50% in size. Note: potency is the fitted concentration of half-maximal effect. In outline: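 Enzyme-substrate mix preincubated with compound 10 min at room temperature; reaction started with NADPH regeneration solution, 1 h 37C. Luminescent luciferin product read after 20 min detection reagent.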
Sequence of Cytochrome P450 2C9 (Homo sapiens) (P11712 whole entry, looked up): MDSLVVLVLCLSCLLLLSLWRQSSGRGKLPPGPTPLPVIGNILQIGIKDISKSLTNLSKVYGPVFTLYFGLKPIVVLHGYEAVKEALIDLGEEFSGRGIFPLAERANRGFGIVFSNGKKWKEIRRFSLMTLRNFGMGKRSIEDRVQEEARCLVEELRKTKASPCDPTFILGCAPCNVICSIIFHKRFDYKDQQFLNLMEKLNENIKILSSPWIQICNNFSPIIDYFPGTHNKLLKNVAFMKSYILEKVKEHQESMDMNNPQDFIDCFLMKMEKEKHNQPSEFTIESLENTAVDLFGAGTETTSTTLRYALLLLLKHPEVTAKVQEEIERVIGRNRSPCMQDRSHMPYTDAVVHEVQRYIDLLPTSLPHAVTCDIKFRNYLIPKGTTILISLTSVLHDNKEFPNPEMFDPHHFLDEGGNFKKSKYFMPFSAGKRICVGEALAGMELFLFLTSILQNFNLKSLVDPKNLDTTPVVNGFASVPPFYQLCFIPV

For experiment [14], the target named is Cytochrome P450 1A2 (Homo sapiens) (UniProt P05177). The experiment in a line: Cytochrome P450 Family 1 Subfamily A Member 2 (CYP1A2) small molecule antagonists: luciferase reporter qHTS assay (AID 1671199). Note: nearly all actives have a fitted effect of over 50% in size. Note: potency is the fitted concentration of half-maximal effect. In outline: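 Steps: enzyme-substrate mix dispensed; test compounds and furafylline control pinned in; 10 min room temperature; NADPH regeneration solution added, 1 h; reaction stopped with luciferin detection reagent; luminescence read after 20 min.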
Sequence of Cytochrome P450 1A2 (Homo sapiens) (P05177 whole entry, looked up): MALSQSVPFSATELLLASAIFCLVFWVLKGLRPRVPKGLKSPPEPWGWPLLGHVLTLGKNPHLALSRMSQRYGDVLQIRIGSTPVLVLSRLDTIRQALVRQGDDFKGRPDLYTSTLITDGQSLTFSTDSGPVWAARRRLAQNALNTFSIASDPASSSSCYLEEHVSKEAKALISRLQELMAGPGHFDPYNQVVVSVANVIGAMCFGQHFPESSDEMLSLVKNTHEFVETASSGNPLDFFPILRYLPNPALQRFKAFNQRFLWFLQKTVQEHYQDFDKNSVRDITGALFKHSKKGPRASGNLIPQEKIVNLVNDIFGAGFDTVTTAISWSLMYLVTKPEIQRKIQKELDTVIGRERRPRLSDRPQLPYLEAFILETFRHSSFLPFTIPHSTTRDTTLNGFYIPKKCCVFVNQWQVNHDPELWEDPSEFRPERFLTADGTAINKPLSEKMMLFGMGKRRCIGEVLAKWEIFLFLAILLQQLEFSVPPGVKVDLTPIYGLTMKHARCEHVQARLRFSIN

Experiment [15] has as its target Voltage-gated inwardly rectifying potassium channel KCNH2 (Homo sapiens) (UniProt Q12809). The experiment in a line: Human Ether-a-go-go-Related Gene (hERG) channel small molecule antagonists: fluorescence cell-based qHTS assay (AID 1671200). In outline:
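Measured: Tl+ flux via fluorescence (480/540 nm) in hERG-expressing U2OS cells after 1 h dye loading at room temperature.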

In experiment [16] the target is Cytochrome P450 3A4 (Homo sapiens) (UniProt P08684). The experiment in a line: Cytochrome P450 Family 3 Subfamily A Member 4 (CYP3A4) small molecule antagonists: luciferase reporter qHTS assay (AID 1671201). Note: nearly all actives have a fitted effect of over 50% in size. Note: potency is the fitted concentration of half-maximal effect. In outline: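 Setup: enzyme-substrate mix, compound pin transfer, 10 min RT. Reaction: NADPH regeneration solution, 1 h RT. Readout: detection reagent stops turnover, luminescence measured after 20 min, expressed in relative luminescence units.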
Sequence of Cytochrome P450 3A4 (Homo sapiens) (P08684 whole entry, looked up): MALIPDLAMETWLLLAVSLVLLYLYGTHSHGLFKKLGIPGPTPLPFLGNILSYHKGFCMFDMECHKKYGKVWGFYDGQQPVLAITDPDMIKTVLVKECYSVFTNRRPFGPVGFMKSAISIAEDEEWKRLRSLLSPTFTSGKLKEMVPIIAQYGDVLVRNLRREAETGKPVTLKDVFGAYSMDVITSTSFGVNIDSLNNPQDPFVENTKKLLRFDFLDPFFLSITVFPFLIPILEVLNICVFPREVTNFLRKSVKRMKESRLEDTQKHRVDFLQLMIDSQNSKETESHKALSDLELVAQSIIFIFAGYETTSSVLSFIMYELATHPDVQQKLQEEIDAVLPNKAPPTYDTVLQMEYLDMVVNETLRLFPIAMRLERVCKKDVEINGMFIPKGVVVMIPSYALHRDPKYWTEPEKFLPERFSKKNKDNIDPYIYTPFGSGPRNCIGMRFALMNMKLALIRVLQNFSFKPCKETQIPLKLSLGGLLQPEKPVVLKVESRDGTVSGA

In experiment [17] the target is Nuclear receptor subfamily 1 group I member 2 (Rattus norvegicus) (UniProt Q9R1A7). The experiment in a line: Rat pregnane X receptor (rPXR) activation by small molecules, qHTS assay (AID 1346983). Note: nearly all actives have a fitted effect of over 20% in size. Particulars: rPXR luciferase reporter cells, One-Glo luminescence, 24 h; max activation: stronger effect = higher value. In outline: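 Luminescent readout (One-Glo luciferase, 30 min room temperature) followed 24 hr compound treatment at 37 C of rPXR cells plated 2,000 per well and preincubated 5hr; qHTS format with compounds delivered in DMSO.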

Experiment [18] has as its target Nuclear receptor subfamily 1 group I member 2 (Homo sapiens) (UniProt O75469). The experiment in a line: CYP3A4 induction through human pregnane X receptor (PXR) by small molecules, qHTS assay (AID 1346984). Note: nearly all actives have a fitted effect of over 40% in size. In outline: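 Induction measured in HepG2-based DPX-2 cells co-expressing human PXR and a CYP3A4 promoter-driven luciferase. After a 24-hour compound exposure, cells received CYP3A4 luciferin substrate at 3uM final for 3 hours, and light output was then recorded.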

For experiment [19] the target is unchanged. The experiment in a line: Human pregnane X receptor (PXR) activation by small molecules, qHTS assay (AID 1346985). Note: nearly all actives have a fitted effect of over 40% in size. The gist of the method: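 DPX-2 cells (HepG2 co-transfected with a PXR response element and a CYP3A4-promoter luciferase construct) were seeded at 2,000 per well, rested 5 hr at 37C, then exposed to DMSO-dissolved compounds for 24 hr. Activation was read as luciferase luminescence.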

A short description of experiment [20]: Caspase-3/7 induction in CHO-K1 cells by small molecules, qHTS cell viability counter screen (AID 1346979). Note: nearly all actives have a fitted effect of over 35% in size. Note: potency is the fitted concentration of half-maximal effect. In outline: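 To flag cytotoxic compounds, treated CHO-K1 wild-type cells were given CellTiter-Fluor at 16hr and read fluorescently after 1hr at 37C; the caspase-3/7 luminescence was measured in these same wells.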
% is set by controls: 0 for no effect and ±100 for the full control effect.

Sequence of Nuclear receptor subfamily 1 group I member 2 (Homo sapiens) (O75469 whole entry, looked up): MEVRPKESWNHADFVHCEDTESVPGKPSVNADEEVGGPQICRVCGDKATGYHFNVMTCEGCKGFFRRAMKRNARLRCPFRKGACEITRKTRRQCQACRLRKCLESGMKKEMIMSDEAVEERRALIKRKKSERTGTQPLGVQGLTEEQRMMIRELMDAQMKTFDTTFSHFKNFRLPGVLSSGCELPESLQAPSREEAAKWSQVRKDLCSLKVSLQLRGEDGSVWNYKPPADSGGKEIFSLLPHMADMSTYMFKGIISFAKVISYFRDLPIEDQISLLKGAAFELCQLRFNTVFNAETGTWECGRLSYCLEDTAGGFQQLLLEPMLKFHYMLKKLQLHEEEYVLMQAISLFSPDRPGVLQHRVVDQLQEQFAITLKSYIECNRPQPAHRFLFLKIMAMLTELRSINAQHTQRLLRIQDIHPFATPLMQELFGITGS
Sequence of Acetylcholinesterase (Homo sapiens) (P22303 whole entry, looked up): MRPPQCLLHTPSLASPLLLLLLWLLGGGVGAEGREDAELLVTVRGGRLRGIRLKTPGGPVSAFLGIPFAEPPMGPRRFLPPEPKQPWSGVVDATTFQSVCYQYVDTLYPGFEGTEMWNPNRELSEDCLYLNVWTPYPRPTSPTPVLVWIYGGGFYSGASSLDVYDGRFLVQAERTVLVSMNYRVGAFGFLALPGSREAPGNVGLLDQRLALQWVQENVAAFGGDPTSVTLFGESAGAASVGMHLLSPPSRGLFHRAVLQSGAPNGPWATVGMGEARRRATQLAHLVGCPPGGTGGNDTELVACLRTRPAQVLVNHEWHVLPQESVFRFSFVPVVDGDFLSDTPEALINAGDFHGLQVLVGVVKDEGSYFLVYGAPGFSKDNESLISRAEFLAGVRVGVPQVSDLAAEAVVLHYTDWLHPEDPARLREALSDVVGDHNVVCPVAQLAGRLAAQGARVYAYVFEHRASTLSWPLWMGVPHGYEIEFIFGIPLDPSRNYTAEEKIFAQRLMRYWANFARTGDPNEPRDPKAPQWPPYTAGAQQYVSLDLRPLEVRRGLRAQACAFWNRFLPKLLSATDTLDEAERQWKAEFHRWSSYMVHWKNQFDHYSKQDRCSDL
Sequence of Voltage-gated inwardly rectifying potassium channel KCNH2 (Homo sapiens) (Q12809 whole entry, looked up): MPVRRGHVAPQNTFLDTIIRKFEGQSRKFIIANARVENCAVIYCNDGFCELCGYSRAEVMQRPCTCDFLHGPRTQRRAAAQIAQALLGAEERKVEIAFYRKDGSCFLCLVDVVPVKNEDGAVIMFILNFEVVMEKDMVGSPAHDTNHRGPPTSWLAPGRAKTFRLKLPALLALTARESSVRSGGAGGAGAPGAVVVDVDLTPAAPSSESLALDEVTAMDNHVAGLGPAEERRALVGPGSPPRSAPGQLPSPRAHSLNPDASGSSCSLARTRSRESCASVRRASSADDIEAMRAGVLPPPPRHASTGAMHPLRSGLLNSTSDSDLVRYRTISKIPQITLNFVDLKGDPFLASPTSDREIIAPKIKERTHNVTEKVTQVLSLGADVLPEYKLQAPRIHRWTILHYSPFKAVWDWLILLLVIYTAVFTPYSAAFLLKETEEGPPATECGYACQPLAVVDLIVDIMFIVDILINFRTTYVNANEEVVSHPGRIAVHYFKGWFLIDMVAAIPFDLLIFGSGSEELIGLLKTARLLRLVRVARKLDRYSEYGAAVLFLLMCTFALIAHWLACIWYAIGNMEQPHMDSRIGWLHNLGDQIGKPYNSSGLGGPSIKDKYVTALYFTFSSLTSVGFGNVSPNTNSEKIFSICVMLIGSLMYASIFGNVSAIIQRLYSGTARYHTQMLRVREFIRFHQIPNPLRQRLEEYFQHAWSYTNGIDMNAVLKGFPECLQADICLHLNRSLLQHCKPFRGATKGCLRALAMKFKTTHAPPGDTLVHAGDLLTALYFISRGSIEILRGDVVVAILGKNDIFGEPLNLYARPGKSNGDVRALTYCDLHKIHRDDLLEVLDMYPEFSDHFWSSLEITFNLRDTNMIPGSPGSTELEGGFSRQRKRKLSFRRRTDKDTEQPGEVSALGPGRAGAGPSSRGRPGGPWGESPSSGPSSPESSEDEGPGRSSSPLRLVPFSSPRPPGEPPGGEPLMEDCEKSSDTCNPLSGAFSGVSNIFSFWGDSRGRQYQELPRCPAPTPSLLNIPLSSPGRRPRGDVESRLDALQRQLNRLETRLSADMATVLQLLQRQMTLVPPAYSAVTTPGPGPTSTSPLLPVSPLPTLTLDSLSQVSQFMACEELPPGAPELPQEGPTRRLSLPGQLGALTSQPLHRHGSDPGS

`CNP(=O)(OC)Oc1ccc(C(C)(C)C)cc1Cl` (centres undefined): the Potency entry in [1], in experiment [2], in [3], in experiment [4], in experiment [5] and in experiment [10] was “inactive” in each case. The Potency result in [15] and in [16] was “inactive” in each case. Moreover, the Potency is 17.2 µM (active) in [6]; 71 µM (active) in experiment [7]; 79.6 µM (active) in experiment [8]; 31.7 µM (active) in experiment [9]; 71 µM (active) in experiment [11]; 8.94 µM (active) in experiment [12]. In addition, the Potency in experiment [13] and in [14] was 35.6 µM (active) throughout.

For the molecule `COC(N)=O`, the Potency entry in [1], in experiment [2], in experiment [4], in experiment [5], in experiment [6] and in experiment [7] was “inactive” throughout. For the same molecule, the Potency entry in [8], in [9], in experiment [11], in experiment [12], in experiment [13] and in experiment [15] was “inactive” in each case. The Potency result in experiment [16] was “inactive”. Besides, the Potency in experiment [14] is 35.6 µM (active).

As for `COCC(C)N(C(=O)CCl)c1c(C)csc1C` (centres undefined), the Potency entry in experiment [1], in [2], in [3], in [5], in [6] and in experiment [18] was “inactive” each time. For the same molecule, the Potency result in [19], in [7], in experiment [8], in experiment [9], in [10] and in experiment [11] was “inactive” throughout. Further, the Potency result in [15] and in experiment [16] was “inactive” throughout. Further, the max activation in experiment [17] is -3.61%. The Potency in [12] is 6.33 µM (active); in [13] it was 7.96 µM (active).

Regarding `O=C1C(=O)c2cccc3cccc1c23`, the Potency result in experiment [1], in experiment [2], in experiment [4], in experiment [5], in [7] and in [8] was “inactive” in each case. Besides, the Potency entry in experiment [10], in [15] and in experiment [16] was “inactive” throughout. In addition, the Potency in experiment [20] was 21.7 µM (active); in experiment [6] it was 54.4 µM (active); in experiment [12], 39.9 µM (active); in [14], 8.93 µM (active).

For the molecule `CC(O)(CS(=O)(=O)c1ccc(F)cc1)C(=O)Nc1ccc(C#N)c(C(F)(F)F)c1` (centres undefined), the Potency entry in [1], in [2], in [4], in [5], in experiment [18] and in [19] was “inactive” each time. Besides, the Potency result in [7], in [8], in experiment [9], in experiment [10], in [11] and in experiment [14] was “inactive” each time. Also, the Potency is 31.8 µM (active) in experiment [6], 3.69 µM (active) in [12], 13.1 µM (active) in [13] and 2.33 µM (active) in [16].

For `OCCCBr`, the Potency result in experiment [1], in experiment [2], in experiment [20], in [4], in experiment [6] and in experiment [8] was “inactive” throughout. In addition, the Potency result in [9], in [10] and in [15] was “inactive” each time. The results for the Potency in [12] and in experiment [14] were 3.99 µM (active) and 61.8 µM (active), respectively.

`CC(=O)NC1CCSC1=O` (centres undefined): the Potency entry in experiment [1], in experiment [2], in experiment [3], in experiment [5], in [6] and in experiment [18] was “inactive” throughout. The Potency result in experiment [19], in experiment [7], in experiment [8], in experiment [9], in experiment [10] and in [11] was “inactive” in each case. For the same molecule, the Potency result in [12], in [14], in [15] and in [16] was “inactive” throughout. The max activation in experiment [17] is 10.8%.
